Rab9 promoter act: qHTS Assay for Rab9 Promoter Activators. Huh7 Rab9 promoter-luciferase reporter, luminescence, 24 h. Potency, µM (top dose mostly 9.22 µM), most hits filed as activators. 320,000 compounds, 2.8% hits. AID 485297, 2010; also: nearly all actives have a fitted effect of over 60% in size
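Luminescence read-out: Huh7 cells stably expressing Rab9-luciferase, treated 24 h with compound at 37 °C, then lysed with luciferase reagent for 10 min at ambient before reading.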
ELG1 genotox: qHTS screen for small molecules that induce genotoxicity in human embryonic kidney (HEK293T) cells expressing luciferase-tagged ELG1. HEK293T ELG1-luciferase reporter, luminescence, 16 h. Potency, µM (top dose mostly 46 µM), hits mostly activators. 330,000 compounds, 1.3% hits; also: nearly all actives have a fitted effect of over 60% in size
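Quantitative HTS format in 1536-well plates. HEK293T ELG1-luciferase reporter cells receive test compound and are incubated 16 hr at 37 °C, 5% CO2; ONE-Glo added, 30 min room temperature, then luminescence read.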
FLuc modulator: qHTS profiling assay for firefly luciferase inhibitor/activator using purifed enzyme and Km concentrations of substrates (counterscreen for miR-21 project) | Luciferin 4-monooxygenase (Photinus pyralis), P08659 | purified FLuc, Km substrates, luminescence inhibition | Potency, µM (top dose mostly 57.5 µM), most hits filed as inhibitors | 360,000 compounds, 6.9% hits | AID 588342, 2011; also: nearly all actives have a fitted effect of over 55% in size
Target sequence (P08659 whole entry, looked up): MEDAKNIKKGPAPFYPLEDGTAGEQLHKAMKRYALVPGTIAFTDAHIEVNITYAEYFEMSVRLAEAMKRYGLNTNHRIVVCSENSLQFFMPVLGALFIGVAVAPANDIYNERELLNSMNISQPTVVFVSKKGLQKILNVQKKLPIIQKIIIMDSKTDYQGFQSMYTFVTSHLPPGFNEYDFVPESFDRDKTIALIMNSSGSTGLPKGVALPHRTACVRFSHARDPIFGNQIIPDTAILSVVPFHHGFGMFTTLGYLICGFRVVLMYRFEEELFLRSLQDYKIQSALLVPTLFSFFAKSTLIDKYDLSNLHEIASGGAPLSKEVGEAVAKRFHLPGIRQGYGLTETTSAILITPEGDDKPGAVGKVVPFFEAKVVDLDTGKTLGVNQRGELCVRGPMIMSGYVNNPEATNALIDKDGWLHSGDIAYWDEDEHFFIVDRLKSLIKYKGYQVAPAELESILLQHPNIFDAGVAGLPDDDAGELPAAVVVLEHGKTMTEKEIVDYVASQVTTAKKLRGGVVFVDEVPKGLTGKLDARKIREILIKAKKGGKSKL
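Biochemical qHTS of compounds, final roughly 60 µM downward over six points, against 10 nM purified firefly luciferase using Km concentrations of substrates (10 uM D-luciferin, 10 uM ATP) in Tris acetate pH 7.5 buffer; luminescence output.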
uPA surface inh: qHTS for Inhibitors of Cell Surface uPA Generation; cell surface uPA generation assay, qHTS; Potency, µM (series often up to 38.3 µM), most hits filed as inhibitors; 330,000 compounds, 0.31% hits; active = well fitted inhibition curve with a large enough effect; inconclusive = small, poorly fitted or top-dose-only effect; inactive = no such curve, though single readings can be large or run the other way; tested in mouse RAW 264.7 cells; also: nearly all actives have a fitted effect of over 55% in size
SMN2 splice enh: qHTS Assay for Enhancers of SMN2 Splice Variant Expression. HEK293 SMN2-luciferase splicing reporter, luminescence, 30-36 h. Potency, µM (series often up to 46.1 µM), most hits filed as activators. 210,000 compounds, 2.8% hits. AID 1458, 2008; also: nearly all actives have a fitted effect of over 55% in size
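HEK293 cells carry an SMN2 minigene-luciferase reporter in which exon 7 inclusion puts luciferase in frame. Cells were seeded at 2000 cells/well, attached for 10-12 hours, then exposed to compounds for 30-36 hours at 37C before ONE-Glo luminescence.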
NPC1 promoter act: qHTS Assay for NPC1 Promoter Activators | Huh7 NPC1 promoter luciferase reporter, 24 h | Potency, µM (highest dose often 9.22 µM), most hits filed as activators | 320,000 compounds, 2.4% hits | AID 485313, 2010; also: nearly all actives have a fitted effect of over 60% in size
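In 1536-well qHTS, Huh7 cells harboring an NPC1 promoter–luciferase construct received compound for 24 h; activation was quantified by luminescence following luciferase reagent addition.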
Hits are given with their value; n = inactive; u = inconclusive; x = not tested or not shown; [ ] = remark or other dose. Most compounds without a hit are left out; they make up all but 7.3% or so of the library. Unless noted, calls follow the shape of the dose curve; as a rule, active = well fitted curve in the direction sought with a large enough effect; inconclusive = small, poorly fitted or top-dose-only effect, or another doubt; inactive = no such curve, though single readings can be large; an effect the other way counts as inactive or inconclusive.

SMILES	Rab9 promoter act	ELG1 genotox	FLuc modulator	uPA surface inh	SMN2 splice enh	NPC1 promoter act
O=S(=O)(c1ccc(Cl)cc1)c1nnn2c1nc(NCc1cccs1)c1sccc12	x	x	n	x	x	x
C=CCOn1c(=O)c(-c2cc3ccccc3o2)[n+]([O-])c2ccccc21	n	n	u	n	x	u
COC(=O)[C@]1(Cc2ccccc2)N[C@H](c2ccc(-c3ccc(F)cc3)cc2)[C@@H]2C(=O)N(C)C(=O)[C@@H]21	n	n	n	n	x	n
COC(=O)c1ccc(NC(=O)CN(c2ccc(OC)cc2)S(C)(=O)=O)cc1	2.5µM	u	15µM	n	u	u
O/N=C/c1ccn(-c2ccc(Br)cc2)c1	n	n	24µM	n	n	n
Cc1ccc2nc(N/C(=N/S(=O)(=O)c3ccc(F)cc3)c3ccccc3)sc2c1	u	n	8.5µM	n	u	n
N#C/C(=C/Nc1ccccc1F)S(=O)(=O)c1ccc(Cl)cc1	n	n	n	n	x	n
O=C(CCS(=O)(=O)c1cccs1)Nc1ccc(C(=O)Nc2ccccc2F)cc1	x	x	n	x	u	x
CCCCCCN(C(=O)CCl)c1ccccc1	n	n	n	2.5µM	x	n
S=C(NCCc1ccc(Cl)cc1)NC1CCCCC1	u	n	19µM	n	x	4µM
Cc1cccnc1NC(=S)NC(=O)/C=C/c1ccco1	u	u	u	n	n	n
Cc1ccc(NC(=O)c2ccc(C)cc2)cc1	0.25µM	u	0.85µM	2.8µM	x	0.45µM
N/C(=N\OC(=O)c1cccs1)c1ccccc1	u	u	0.67µM	n	u	u
Cc1ccc(-n2nc(CO)c(C(=O)NCc3cccnc3)n2)cc1	x	x	n	x	n	x
CCC(O)c1nc2ccccc2n1CCOc1cc(C)cc(C)c1 (configuration not stated)	x	x	n	x	n	x
Cc1ccccc1NCc1nc2ccccc2n1C	2µM	4.1µM	4.3µM	u	x	1.4µM
Cc1cccc(-c2nc(Cn3c(SCc4cc(C)ccc4C)nc4ccncc43)c(C)o2)c1	x	x	n	x	n	x
CCCNC(=S)NNC(=O)c1cc(-c2cccnc2)nc2ccccc12	n	n	19µM	n	x	n
COc1ccc2c(c1)CC/C2=N\OC(=O)c1ccccc1C	u	u	1.5µM	n	n	u
CC(CNC(=O)c1sc2ncccc2c1-n1cccc1)c1ccccc1 (configuration not stated)	x	x	n	x	x	x
Cc1ccc2c(c1)nnn2C1CCN(CC(=O)NNC(=O)c2ccco2)CC1	n	n	n	n	x	n
Cc1ccc(Nc2nc(CSc3nnnn3-c3ccccc3)cs2)cc1	x	x	17µM	n	n	x
COc1ccc(OC[C@@H](O)CNC(=O)c2cccc3c2C(=O)c2ccc(Cl)cc2S3(=O)=O)cc1	n	n	n	n	x	n
c1cc2c(cc1-c1csc(NNC3=NCCCCC3)n1)OCCO2	u	n	19µM	n	n	n
CCOc1ccc2nc(N3CCN(C(=O)c4ccc(S(=O)(=O)CC)cc4)CC3)sc2c1	x	x	n	x	x	x
SMILES	Rab9 promoter act	ELG1 genotox	FLuc modulator	uPA surface inh	SMN2 splice enh	NPC1 promoter act
Cc1nn(-c2ccccc2)c(N)c1N=O	n	n	n	n	x	n
COc1cc(SC)ccc1C(=O)NCCOc1ccc(C)c(C)c1	n	n	n	n	n	n
Clc1ccccc1-c1nnc2sc(-c3ccc4c(c3)OCO4)nn12	n	u	u	x	u	n
CCOCCc1nn2c(=O)cc(COC(=O)CNC(=O)c3cccc(C)c3)nc2s1	x	x	n	x	x	x
O=S1(=O)CCOCCCN1Cc1ccc(Cl)cc1	n	n	n	n	x	n
CC1=NN(c2ccccc2)C(=O)/C1=C\C=C\c1ccccc1	n	n	17µM	n	x	n
O=C1CCC(=O)N1c1ccc(-c2nc3ccccc3s2)cc1	0.35µM	u	0.54µM	n	10µM	0.45µM
CC(=O)Nc1nc2cc(N)ccc2s1	n	n	n	n	x	n
CCN(CC)c1ccc(/C=N/NC(=O)Cc2cccs2)cc1	n	n	27µM	n	n	n
CCCc1cc(C(=O)Nc2cc(OC)ccc2OC)cs1	n	n	19µM	n	x	n
COc1ccccc1NC(=S)NC(=O)CC(C)C	n	n	15µM	n	n	n
N#CCC(=O)N/N=C/c1cn(Cc2ccc(Cl)c(Cl)c2)c2ccccc12	n	n	n	n	x	n
C/C(=N\NC(=O)c1cccc(Br)c1)c1ccc(Br)cc1	n	n	n	n	n	n
O=C(NCCO)c1cc2c(s1)CCC2	n	n	n	n	n	n
CC1CCN(c2csc3ccc(F)cc3c2=O)CC1	x	x	6.01µM	x	x	x
Cn1c(CCNC(=O)c2ccc(F)cc2)nc2ccccc21	n	n	n	n	n	n
O=C(Cn1cc(SCc2ccccc2F)c2ccccc21)N1CCCC1	x	x	16.9µM	x	x	x
Cc1ccc(C)c(N2CCN(C(=O)CCn3c(=O)[nH]c4ccccc4c3=O)CC2)c1	x	x	n	x	x	x
COCc1nnc(NC(=O)c2sc3ccccc3c2Cl)s1	u	u	5.36µM	x	n	u
CC1CCN(C(=O)c2cc3c(=O)n(C)c4cc(Cl)ccc4c3s2)CC1	x	x	n	x	n	x
COc1cccc(-c2noc(-c3ccc4c(c3)OCO4)n2)c1	0.56µM	1.8µM	0.54µM	n	x	2.5µM
Cc1ccccc1C(=O)Nc1ccc(C(=O)OCc2cc(=O)n3nc(C(C)C)sc3n2)cc1	x	x	n	x	x	x
CCCCNC(=O)Nc1nc2ccccc2s1	1.41µM	u	10.7µM	n	11.2µM	2.51µM
O=C(CSc1nnc(Nc2ccccc2)s1)Nc1cccc(S(=O)(=O)N2CCCCC2)c1	n	n	12µM	n	n	n
CCc1ccc(CNC(=O)Cn2nc(-c3ccc(Cl)cc3)ccc2=O)cc1	x	x	n	x	x	x
SMILES	Rab9 promoter act	ELG1 genotox	FLuc modulator	uPA surface inh	SMN2 splice enh	NPC1 promoter act
Cc1c(C(=O)Nc2ccccc2)oc2c1C(=O)CC(C)(C)C2	n	n	u	x	n	n
CC1CCCN(C(=O)CSc2nnc(-c3cccs3)o2)C1 (configuration not stated)	3.5µM	u	21µM	n	x	2.5µM
O=c1c2ccccc2cnn1-c1ccc(Cl)cc1	1µM	u	5.4µM	n	10µM	1.4µM
c1ccc(-n2ncc3c(NCc4cccs4)ncnc32)cc1	2µM	10.3µM	12µM	n	11.2µM	3.55µM
Cc1ccc(F)cc1NC(=O)CSc1nnc(CNC(=O)c2ccco2)n1C	n	n	n	n	x	n
COc1ccc(Cl)cc1NC(=O)CSc1nnc2[nH]c(=O)cc(-c3ccccc3)n12	x	x	1.2µM	x	x	x
O=C1/C(=C/c2ccco2)CCC1C1CCCC1 (configuration not stated)	n	23µM	8.5µM	n	n	n

From PubChem
